# Measurements published in PubChem BioAssay AID938 (National Center for Advancing Translational Sciences (NCATS), 2007).
# Where “and” joins values, the source holds several entries; their conditions need not be identical. Identical values can stand only once. In all, about 73,000 compounds went through this assay and about 1,800 (2.5%) were called active. Another 13% or so got no clear call; they are omitted. Calls come from the whole dose curve; as a rule, active = well fitted activation curve with a large enough effect; inconclusive = small, poorly fitted or top-dose-only effect; inactive = no such curve, though single readings can be large or run the other way. For the sample, actives were picked, then their nearest neighbours and some compounds at random. Some structures have more than one record in an assay (separate samples or runs), and their calls can disagree.
# Assay: qHTS Assay for Agonists of the Thyroid Stimulating Hormone Receptor: Activators of Intracellular cAMP Concentrations in Parental HEK 293; note: nearly all actives have a fitted effect of over 55% in size; for activation: % of control where 0% means no effect
# Details: parental HEK293 CNG cAMP sensor, membrane potential fluorescence; series mostly up to 57.1 µM; activation: at the top concentration
# From the text: NIH Chemical Genomics Center [NCGC]
# NIH Molecular Libraries Screening Centers Network [MLSCN]
# PI Name: Dr. Marvin Gershengorn
# This cell based assay utilized a cyclic nucleotide gated ion channel (CNG) as a biosensor for cAMP induction. HEK 293 cells stably expressing the modified CNG were purchased from BD biosciences (http://www.atto.com/products/actone/features_benefits.shtml) . Stimulation of cAMP production causes the CNG to open and subsequent membrane depolarization to occur. A fluorescent membrane potential dye (BD biosciences) was utilized to detect cAMP stimulation in cells.
# The cells were maintained in DMEM medium (Invitrogen) containing 10 % FBS (Hyclone), 100 units/ml Penicillin, 100 ug/ml Streptomycin (Invitrogen), and 250 ug/ml Geneticin (Invitrogen) and 1 ug/ml Puromycin (Invitrogen) at 37C in 5% CO2. This assay was used as a counterscreen to "qHTS Assay for Agonists of the Thyroid Stimulating Hormone Receptor", to control for compounds signaling through endogenous receptors and other targets of HEK 293 cells.
# NCGC Assay Protocol Summary:
# High Throughput Screening. Freshly passaged cells were dispensed into 1536-well assay plates at 4 ul/well in DMEM containing phenol red (Invitrogen), 10% FCS (Hyclone), and 100 units/ml Penicillin, 100 ug/ml Streptomycin (Invitrogen) and incubated at 37 C with 5% CO2 for 20 to 36 hrs before the robotic screening. The screen was initiated by addition of 4 ul/well membrane potential dye containing 100 uM RO 20-1724 (Sigma Aldrich), followed by 60 min incubation at room temperature to allow for dye equilibration across the cell membrane. 23 nl/well compound or control was then added to the assay plates, which were incubated for additional 30 min before reading a Envision fluorescence plate reader (Perkin Elmer) in bottom-read mode for fluorescence intensity (emission at 590 nm).
# Keywords: cAMP, CNG Ion Channel, quantitative high throughput screening, qHTS, HTS, probe identification, CNG, cAMP, cyclic nucleotide gated ion channel PubChem
# Potency is the fitted concentration of half-maximal effect.
SMILES,activation,Potency
N#CCCCl,–,inactive
CC(C)(C)C(O)(CCc1ccc(Cl)cc1)Cn1cncn1 (stereo not given),1.41% (inactive),–
COc1ccc(C2NCc3ccc4c(c3-n3cccc32)OCO4)cc1OC (stereo not given),19.3% (inactive),–
C[C@@]1([C@@H](NP(=O)(c2ccccc2)c2ccccc2)c2ccccc2)C[C@H]1CCO,–,15.8 µM (active)
Fc1ccc(C(OCCN2CCN(C/C=C\c3ccccc3)CC2)c2ccc(F)cc2)cc1,-30.9% (inactive),–
c1ccc(C2NCc3ccccc3-n3cccc32)cc1 (stereo not given),–,25.1 µM (active)
CCCCC#N,8.65% (inactive),–
ClC(Cl)(Cl)c1ccccc1,–,inactive
O=[N+]([O-])c1ccc(Cl)c(Cl)c1,11.3% (inactive),–
O=C1C2(Cl)C3(Cl)C4(Cl)C(Cl)(Cl)C5(Cl)C3(Cl)C1(Cl)C5(Cl)C24Cl (stereo not given),–,inactive
C/C(CCc1c[nH]c2ccccc12)=N\O,2.11% (inactive),–
NCCc1c[nH]c2ccc(O)cc12,–,inactive and 31.6 µM (active)
CC(C)(c1ccc(OC[C@@H]2CO2)cc1)c1ccc(OC[C@H]2CO2)cc1,23.3% (inactive),–
CC(C)CC(C)Nc1ccc(Nc2ccccc2)cc1 (stereo not given),-10.5% (inactive),–
CC(C)(c1ccccc1)c1ccc(O)cc1,14.7% (inactive),–
